Assay outcomes: PubChem BioAssay, National Center for Advancing Translational Sciences (NCATS)
DT40 TDP1 CPT: qHTS for Inhibitors of human tyrosyl-DNA phosphodiesterase 1 (TDP1): qHTS in cells in presence of CPT; 12% of 420,000 active; chicken DT40 Tdp1-/-;hTDP1 cells + 20 nM CPT, ATP luminescence, 48 h; Potency, µM (titrated, usually from 46.2 µM), usual class: inhibitors; note: nearly all actives have a fitted effect of over 55% in size
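Chicken DT40 Tdp1-/- cells complemented with human TDP1, 400 cells/well, exposed to compounds plus 20 nM camptothecin for at least 48 h at 37 C; viability read as ATP content by CellTiter-Glo luminescence.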
HT1080 IDH1KD tx: qHTS for induction of synthetic lethality in tumor cells producing 2HG: qHTS for the HT-1080-IDH1KD cell line; HT-1080 IDH1 knockdown viability, ATP luminescence, 48 h; Potency, µM (highest dose often 46.1 µM), most hits filed as cytotoxic; 2% of 360,000 active; AID 686971, 2013
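After a 2 h attachment period, IDH1KD HT-1080 cells took pin-transferred compound for 48 h at 37 °C; ATP-based luminescence after 10 min room-temperature reagent incubation reported viability.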
TDP1 cell noCPT: qHTS for Inhibitors of human tyrosyl-DNA phosphodiesterase 1 (TDP1): qHTS in cells in absence of CPT. DT40 Tdp1-/- hTDP1 cells, no CPT, ATP luminescence, 48 h. Potency, µM (series often up to 46.2 µM), most hits filed as inhibitors. 15% of 420,000 active. AID 686978, 2013; note: nearly all actives have a fitted effect of over 55% in size
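Growth of hTDP1-complemented DT40 Tdp1-knockout cells is measured by ATP luminescence after at least 48 hr compound exposure at 37 °C, with DMSO substituting for the 20 nM CPT used in the parallel screen.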
IL1B secr inh: qHTS for Inhibitors of Inflammasome Signaling: IL-1-beta AlphaLISA Primary Screen; THP-1 LPS/ATP IL-1B secretion, AlphaLISA, 16 h; stronger effect = lower value; activity change, % at 57.5 µM; 4.7% of 360,000 active; AID 743279, 2014; in the data active = activity change below about -50%; inconclusive = mostly about -30% to -49%
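THP-1 cells pretreated 1 hr with compounds (up to 57.5 uM final), then stimulated with LPS (250 ng/mL final) plus ATP (1.25 mM final); secreted IL-1B measured by AlphaLISA after 16 hr, decreased signal indicating inhibition.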
ALOX12 inh: Primary qHTS assay for inhibitors of human arachidonate 12S-lipoxygenase (ALOX12): Round 2 | purified 12hLO, xylenol orange hydroperoxide absorbance | Potency, µM (series often up to 108 µM), most hits filed as inhibitors | 1.1% of 580,000 active | AID 1671190, 2021
Target sequence (P18054 whole entry, looked up): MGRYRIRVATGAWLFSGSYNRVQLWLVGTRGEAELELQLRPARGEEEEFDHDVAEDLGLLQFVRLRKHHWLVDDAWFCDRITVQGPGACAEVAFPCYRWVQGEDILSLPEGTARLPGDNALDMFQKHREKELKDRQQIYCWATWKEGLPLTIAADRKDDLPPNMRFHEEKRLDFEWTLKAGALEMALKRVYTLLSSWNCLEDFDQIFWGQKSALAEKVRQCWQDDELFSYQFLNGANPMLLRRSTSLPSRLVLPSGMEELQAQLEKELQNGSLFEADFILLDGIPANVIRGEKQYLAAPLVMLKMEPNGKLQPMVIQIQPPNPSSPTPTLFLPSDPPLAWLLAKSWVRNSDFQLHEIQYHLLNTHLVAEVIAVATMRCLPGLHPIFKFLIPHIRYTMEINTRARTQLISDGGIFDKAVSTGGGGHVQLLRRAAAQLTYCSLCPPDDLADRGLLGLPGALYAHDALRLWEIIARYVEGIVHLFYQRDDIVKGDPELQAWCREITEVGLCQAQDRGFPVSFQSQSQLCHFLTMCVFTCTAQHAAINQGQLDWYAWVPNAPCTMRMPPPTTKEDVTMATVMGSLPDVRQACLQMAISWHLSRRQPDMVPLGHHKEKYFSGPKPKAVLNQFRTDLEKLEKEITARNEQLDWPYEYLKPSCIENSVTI
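Purified human 12hLO at 150 nM in 25 mM Hepes, 0.01% Triton X-100, pH 7.0, preincubated 15 min at room temperature with compound. Reaction started with 40 uM arachidonic acid, 30 min at room temperature. Hydroperoxide measured by Fe-xylenol orange, 573/405 nm absorbance ratio.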
HT1080-NT tox: qHTS for induction of synthetic lethality in tumor cells producing 2HG: qHTS for the HT-1080-NT fibrosarcoma cell line | 1.6% of 360,000 active | HT-1080-NT fibrosarcoma viability, CellTiter-Glo ATP luminescence, 48 h | AID 686970, 2013 | Potency, µM (series often up to 46.1 µM), usual class: cytotoxic;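 note: NT is the 2HG producing partner of a matched IDH1 knockdown line; nearly all actives have a fitted effect of over 55% in size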
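Fibrosarcoma NT cells, 750 per well in 5% FBS RPMI, were exposed to compound for 48 hours. Viability: CellTiter-Glo luminescence.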
Large screens that a line does not name were inactive. This is one part of a sample in which hits are shown more often than they occur. Unless noted, calls come from the whole dose curve; as a rule, active = well fitted curve in the direction sought with a large enough effect; inconclusive = small, poorly fitted or top-dose-only effect, or another doubt; inactive = no such curve, though single readings can be large; an effect the other way counts as inactive or inconclusive.

O=C1c2c(-c3ccc(Br)cc3)noc2CCN1Cc1cn(-c2ccc(Cl)cc2)nn1	DT40 TDP1 CPT inconclusive, TDP1 cell noCPT inconclusive, HT1080-NT tox inconclusive
COc1ccc(CN2CCC(C(=O)Nc3ccc(Oc4cccnc4)cc3)CC2)c(C)c1C	DT40 TDP1 CPT inconclusive, TDP1 cell noCPT 2.9µM
O=C(CCc1nc(-c2ccc(F)cc2)no1)N1CCc2sccc2C1c1cccs1 (stereo unspecified)	none (no result: DT40 TDP1 CPT, HT1080 IDH1KD tx, TDP1 cell noCPT, IL1B secr inh, HT1080-NT tox)
CCc1nc2c(OCC3CCCCC3)cccn2c1N(C)C(=O)c1ccccc1F	DT40 TDP1 CPT inconclusive, HT1080 IDH1KD tx inconclusive, TDP1 cell noCPT 16.4µM, HT1080-NT tox inconclusive
Clc1ccc(N=c2ssnc2Cl)nc1	DT40 TDP1 CPT 3.3µM, TDP1 cell noCPT 2.6µM, ALOX12 inh inconclusive
COc1ccc(C2C(C(C)=O)=C(C)Nc3ncnn32)cc1 (stereo unspecified)	ALOX12 inh inconclusive
COc1ccc(N2CCN(C(=O)c3ccc(F)cc3)CC2)c([N+](=O)[O-])c1	TDP1 cell noCPT 20.6µM
Cc1ccc(OCC(=O)N2CCC3(CC2)CC(=O)c2ccccc2O3)cc1	DT40 TDP1 CPT 21µM, TDP1 cell noCPT 13µM
OCCN(Cc1ccccc1)C(=S)Nc1ccc(Cl)cc1Cl	DT40 TDP1 CPT inconclusive, TDP1 cell noCPT inconclusive, IL1B secr inh -56
CCOC(=O)c1c(-c2ccc(C)cc2)csc1NC(=O)C1CC=CCC1C(=O)O (stereo unspecified)	none
O=C(CC1SC(c2cc3ccccc3oc2=O)=NC1=O)Nc1ccccc1 (stereo unspecified)	none (no result: DT40 TDP1 CPT, HT1080 IDH1KD tx, TDP1 cell noCPT, IL1B secr inh, HT1080-NT tox)
COc1ccc(-c2nn(-c3ccccc3)cc2C(=O)N(C)CC(=O)Nc2cccc(F)c2)cc1	DT40 TDP1 CPT inconclusive, HT1080 IDH1KD tx inconclusive, TDP1 cell noCPT inconclusive
Cc1c(C(=O)NCCCN2CCCCC2)oc2ccc3c(c12)C(O)CC1(CCCCC1)O3 (stereo unspecified)	DT40 TDP1 CPT inconclusive, TDP1 cell noCPT 16µM
CC(Sc1nnc(-c2ccc(Cl)cc2Cl)n1Cc1ccccc1)C(=O)Nc1nccs1 (stereo unspecified)	DT40 TDP1 CPT inconclusive, HT1080 IDH1KD tx inconclusive, TDP1 cell noCPT inconclusive, HT1080-NT tox inconclusive
O=c1[nH]c2ccc(NCc3ccc(-c4ccc(Br)cc4)o3)cc2[nH]1	ALOX12 inh 10µM (no result: HT1080 IDH1KD tx, IL1B secr inh, HT1080-NT tox)
O=C1CC2(CCN(C(=O)COc3ccc(Cl)cc3)CC2)Oc2ccccc21	DT40 TDP1 CPT inconclusive, TDP1 cell noCPT 18µM, IL1B secr inh -55, ALOX12 inh inconclusive
CN(C)Cc1c(C(=O)N/N=C/c2cccc3ccccc23)nnn1-c1nonc1N	none
O=c1[nH]c2ccc(NCc3ccc(-c4cccc(Cl)c4)o3)cc2[nH]1	DT40 TDP1 CPT 29µM, TDP1 cell noCPT 18µM, ALOX12 inh inconclusive (no result: HT1080 IDH1KD tx, IL1B secr inh, HT1080-NT tox)
O=C(NCc1ccccc1)C(c1c(F)cccc1Cl)N(C(=O)c1csnn1)C1CC1 (stereo unspecified)	DT40 TDP1 CPT inconclusive, TDP1 cell noCPT inconclusive
CSc1sc(C(=O)NC(=O)NCc2ccncc2)c(C)c1-c1ccon1	DT40 TDP1 CPT inconclusive, TDP1 cell noCPT 16µM
COc1ccc(-c2nc(CNC(=O)Nc3ccccc3Cl)c(C)o2)cc1	none (no result: DT40 TDP1 CPT, HT1080 IDH1KD tx, TDP1 cell noCPT, IL1B secr inh, HT1080-NT tox)
O=c1oc2cc(O)ccc2c2ccccc12	ALOX12 inh inconclusive
COc1ccc(CC(=O)Nc2cccc(S(=O)(=O)N3CCCC3)c2)cc1OC	DT40 TDP1 CPT 15µM, TDP1 cell noCPT 18µM
Cc1ccccc1NC(=O)C(C)Sc1nnc(CN2CCCC2)n1Cc1ccccc1 (stereo unspecified)	DT40 TDP1 CPT inconclusive, TDP1 cell noCPT 16µM
Cc1cc(-c2ccc(S(=O)(=O)Nc3cccc(C)c3C)s2)on1	DT40 TDP1 CPT 2.91µM, TDP1 cell noCPT 2.59µM (no result: HT1080 IDH1KD tx, IL1B secr inh, HT1080-NT tox)
Cc1ccc(S(=O)(=O)N[C@@H](C)C(=O)N2CCC(C(=O)N[C@@H](Cc3ccccc3)C(=O)O)CC2)cc1	none
